{"source": "ChEMBL document CHEMBL4513216", "about": "“Probing the Open Global Health Chemical Diversity Library for Multistage-Active Starting Points for Next-Generation Antimalarials” (ACS Infect Dis, 2020)", "note": "Hit rate of the full screen: of about 69,000 compounds, about 8,600 (12%) showed an effect of 50% or more. This is one part of a sample in which strong results are shown more often than they occur."}
{"tested_on": "Plasmodium berghei", "assay": "Screen against P. berghei liver stage (PbLuc), transformed with Luciferase, at 10uM", "format": "functional, HepG2", "conditions": "tested at 10 uM", "units": {"INHIBITION": "%"}}
{"compound": "Cn1c(C2CC2)nc2c1CCN(CCOc1cccc(F)c1)C2", "INHIBITION": 11.9}
{"compound": "Cc1ccc(CN2Cc3ccnn3CC(C(=O)NCC3CC3)C2)o1", "note": "(configuration not stated)", "INHIBITION": -31}
{"compound": "COCCO[C@@H]1CCN(C(=O)c2ccc(C)o2)[C@@H]1Cc1cccnc1", "INHIBITION": 2.3}
{"compound": "Cc1cc(NC(=O)CN2CCCC2c2noc(C3CC3)n2)no1", "note": "(configuration not stated)", "INHIBITION": 21.6}
{"compound": "Cc1n[nH]c(C2CN(C(=O)CCCn3cccn3)CCO2)n1", "note": "(configuration not stated)", "INHIBITION": -22.1}
{"compound": "O=C(c1cnco1)N1CCC(Cc2cnc3ccccc3c2)CC1", "INHIBITION": 14.4}
{"compound": "CC(C)c1nn(C)c(N(C)C)c1CNCCC(=O)NC1CCCC1", "INHIBITION": 35.8}
{"compound": "O=C(c1cn(-c2ccc(C(F)(F)F)cn2)nn1)N1CCCCCC1", "INHIBITION": 46.1}
{"compound": "CN(C)Cc1ccnc(C2CN(Cc3c(F)cccc3F)CCO2)n1", "note": "(configuration not stated)", "INHIBITION": 8.53}
{"compound": "CN(C(=O)c1ccc(C#N)cc1)C1CCN(c2ccccn2)CC1", "INHIBITION": -39.5}
{"compound": "c1cnn(CC2CCCCN2Cc2nc(-c3ccoc3)no2)c1", "note": "(configuration not stated)", "INHIBITION": 31.8}
{"compound": "Cc1cccc(CN2C[C@@H]3COC[C@]3(CNC(=O)c3ccsc3)C2)n1", "INHIBITION": 39.8}
{"compound": "O=C(C[S+]([O-])Cc1ccc(Cl)cc1Cl)N1CCc2sccc2C1", "note": "(configuration not stated)", "INHIBITION": 21.8}
{"compound": "Cc1noc(C)c1CN(C)C(=O)c1ccc(C(F)(F)F)nc1", "INHIBITION": -9.37}
{"compound": "CC(C)c1ocnc1C(=O)N1CC(=O)Nc2cccnc21", "INHIBITION": 37.1}
{"compound": "O=c1[nH]c2cn(-c3cccc(F)c3)c(=O)n2[nH]1", "INHIBITION": 48}
{"compound": "CCN(CC)C(=O)[C@@H]1C[C@@H](N)CN1c1nc(N2CCCC2)nc(C)c1C", "INHIBITION": 33.4}
{"compound": "Cc1nnc(-c2cccc(N3CCC(NC4CCSC4)CC3)c2)s1", "note": "(configuration not stated)", "INHIBITION": 18.9}
{"compound": "O=C1Nc2ccccc2/C1=C1\\CCCN1", "INHIBITION": 43.4}
{"compound": "Cn1cc(CCNC(=O)N2CCCC(c3nncn3C)C2)cn1", "note": "(configuration not stated)", "INHIBITION": -18}
{"compound": "CC(=O)N1CCn2c(C(=O)N(C)C)cnc2C1", "INHIBITION": 47.8}
{"compound": "CCC(=O)Nc1cccc(C(=O)NCCC2=CSC3=NCCCN23)c1", "INHIBITION": 50.3}
{"compound": "CCN(C)c1ncnc2c1CCN(Cc1ccc(OC)cc1)CC2", "INHIBITION": 34.1}
{"compound": "COc1cccc(N2CC3(CCN(c4cc(OC)ncn4)C3)CC2=O)c1", "note": "(configuration not stated)", "INHIBITION": 34.6}
{"compound": "CC1CN(CC(=O)Nc2cccnc2)CCN1c1nccs1", "note": "(configuration not stated)", "INHIBITION": 52.7}
{"compound": "CN(CC(=O)N1CCc2[nH]c3ccccc3c2C1)CC1OCCO1", "INHIBITION": 22.9}
{"compound": "CC(C)N(C)Cc1cncc2c1CCN(C(=O)c1ccc[nH]1)C2", "INHIBITION": 29}
{"compound": "Cc1cccc(CN2CCC(c3nnc(-c4scnc4C)o3)CC2)c1", "INHIBITION": 23.4}
{"compound": "Cc1ccc2nc(C3CCN(CC(C)C)CC3)nc(O)c2c1", "INHIBITION": -8.07}
{"compound": "Cc1cnn(CC(C)Nc2nc3ccccc3o2)c1", "note": "(configuration not stated)", "INHIBITION": 21.8}
{"compound": "Cc1cccc(N2CCOCC3(C2)CN(c2ccoc2)C(=O)CO3)n1", "note": "(configuration not stated)", "INHIBITION": 32.5}
{"compound": "O=S(=O)(c1ccc(F)cc1)N1CCCC(c2nccs2)C1", "note": "(configuration not stated)", "INHIBITION": 13.5}
{"compound": "Cc1cnn(-c2ccc(C(=O)N3CCCC(n4ccnc4C)C3)cc2)c1", "note": "(configuration not stated)", "INHIBITION": 0.411}
{"compound": "C[C@@H](O)[C@H](NC(=O)c1csc2nc(-c3ccccc3F)cn12)C(N)=O", "INHIBITION": 76.9}
{"compound": "CN(Cc1n[nH]c2c1CCC2)C(=O)CCc1cc2n(n1)CCNC2", "INHIBITION": 46.3}
{"compound": "CCC(C)N(C)S(=O)(=O)c1ccc(CCNC(C)=O)s1", "note": "(configuration not stated)", "INHIBITION": 13.7}
{"compound": "CCC(CCO)NS(=O)(=O)c1ccc(Br)cn1", "note": "(configuration not stated)", "INHIBITION": 65.4}
{"compound": "CNC(=O)COc1ccccc1CNC1CCc2nc(C)nn2C1", "note": "(configuration not stated)", "INHIBITION": -24.4}
{"compound": "Cc1ccoc1C(=O)NCc1ccnc(OCC(F)(F)F)c1", "INHIBITION": -23.593}
{"compound": "Cc1cccc(SC2CCN(Cc3nc(CC4CC4)no3)CC2)c1", "INHIBITION": 11.9}
{"compound": "CN(Cc1cc2c(cc1OC(F)F)OCO2)Cc1nccn1C", "INHIBITION": 43.6}
{"compound": "CC(=O)Nc1nc(CN2CCCC2Cn2cncn2)cs1", "note": "(configuration not stated)", "INHIBITION": 61.3}
{"compound": "CN1CCOC(C(=O)Nc2ccc3c(c2)nc(C(C)(C)C)n3C)C1", "note": "(configuration not stated)", "INHIBITION": 93.9}
{"compound": "CCc1cc(N2CCN(c3ccc(Cl)cn3)CC2)n2nccc2n1", "INHIBITION": 81.2}
{"compound": "CCOc1cc(CNC(=O)CNC(=O)CC2CCCCC2)ccn1", "INHIBITION": 6.23}
{"compound": "Cc1nc(C2CCCN2CCS(C)(=O)=O)no1", "note": "(configuration not stated)", "INHIBITION": 26.55}
{"compound": "CCC1c2ccsc2CCN1C(=O)NCc1cc(C)on1", "note": "(configuration not stated)", "INHIBITION": 11.915}
{"compound": "CCn1c(NCc2cccnc2)nc2c(C)nn(C)c2c1=O", "INHIBITION": -9.73}
{"compound": "CN(C)CCN1CCc2c(nnn2C)C1COCc1ccccc1", "note": "(configuration not stated)", "INHIBITION": -4.98}
{"compound": "Cn1c(SCC(N)=O)nnc1-c1csc2c1CCCC2", "INHIBITION": -21.8}
{"compound": "O=C1NCCN(C(=O)CN2CCOC2=O)C1c1cccc(F)c1", "note": "(configuration not stated)", "INHIBITION": 32}
{"compound": "CN(C(=O)CSc1ncc[nH]1)c1ccccc1", "INHIBITION": 49.6}
{"compound": "Cc1nc2n(n1)CC(NCc1csc(-c3ccsc3)n1)CC2", "note": "(configuration not stated)", "INHIBITION": 22.55}
{"compound": "O=S1(=O)CCC(S(=O)(=O)c2cccc(S(=O)(=O)N3CCOCC3)c2)C1", "note": "(configuration not stated)", "INHIBITION": 58.9}
{"compound": "CCCc1ccc(S(=O)(=O)NC(=O)CCC2CCCO2)cc1", "note": "(configuration not stated)", "INHIBITION": 4.71}
{"compound": "O=C(c1cc(-c2cccs2)nc2ccccc12)N1CCN(CCO)CC1", "INHIBITION": 68.4}
{"compound": "CN(Cc1ccco1)[C@@H]1CN(Cc2cnn(C)c2)[C@@H]2CCCO[C@H]12", "INHIBITION": 38.1}
{"compound": "COc1cc(C(=O)NS(=O)(=O)c2cc(Cl)sc2Cl)ccc1OC(F)F", "INHIBITION": 93.6}
{"compound": "N[C@@H](Cc1c[nH]cn1)C(=O)N1CCC(Oc2ccc(F)cc2)CC1", "INHIBITION": 42.8}
{"compound": "CCOc1ncccc1NC(=O)C1CCS(=O)(=O)C1", "note": "(configuration not stated)", "INHIBITION": 11.9}
{"compound": "OCCC1CN(c2ncnc3[nH]cnc23)CCN1Cc1cccs1", "note": "(configuration not stated)", "INHIBITION": 53.7}
{"compound": "Cc1nc(N(C)C)nc(-c2cccc(-c3ccn(CCCO)n3)c2)c1C", "INHIBITION": 14.9}
{"compound": "COC(=O)N1CCC(c2nnc(Cn3ccnc3)n2C)CC1", "INHIBITION": 1.48}
{"compound": "CSc1ccc(-c2nc(CN3CCC(NC(C)=O)C3)c(C)o2)cc1", "note": "(configuration not stated)", "INHIBITION": 66.8}
{"compound": "CC(C)CNC(=O)c1cn(C(C)C)cc2c(=O)[nH]nc1-2", "INHIBITION": 36.8}
{"compound": "COc1cc(C)nc(N2CCN(C(C)c3nc(C)no3)CC2)n1", "note": "(configuration not stated)", "INHIBITION": -72.5}
{"compound": "CC(c1nc(C2CC2)no1)N1CCN(c2ccc(C#N)cn2)CC1", "note": "(configuration not stated)", "INHIBITION": 55.3}
